Measurements as given in article PMC7862700, “An all-to-all approach to the identification of sequence-specific readers for epigenetic DNA modifications on cytosine”.

What was measured:
Assay in all cases: DAPPL (digital affinity profiling via proximity ligation, sequencing); 10 mM Tris-HCl pH 7.5, 50 mM NaCl, 1 mM DTT, 4% glycerol, room temperature, 30 min; GST-TFs on glutathione beads, 16-mer random dsDNA library, 0.1% formaldehyde crosslink after washing; high values mean tight binding
[1] = target: T1, FLI1 (Homo sapiens, UniProt Q01543 1-452); conditions: protein: recombinant; tags: N-terminal GST; dsDNA, one strand shown
T1 sequence: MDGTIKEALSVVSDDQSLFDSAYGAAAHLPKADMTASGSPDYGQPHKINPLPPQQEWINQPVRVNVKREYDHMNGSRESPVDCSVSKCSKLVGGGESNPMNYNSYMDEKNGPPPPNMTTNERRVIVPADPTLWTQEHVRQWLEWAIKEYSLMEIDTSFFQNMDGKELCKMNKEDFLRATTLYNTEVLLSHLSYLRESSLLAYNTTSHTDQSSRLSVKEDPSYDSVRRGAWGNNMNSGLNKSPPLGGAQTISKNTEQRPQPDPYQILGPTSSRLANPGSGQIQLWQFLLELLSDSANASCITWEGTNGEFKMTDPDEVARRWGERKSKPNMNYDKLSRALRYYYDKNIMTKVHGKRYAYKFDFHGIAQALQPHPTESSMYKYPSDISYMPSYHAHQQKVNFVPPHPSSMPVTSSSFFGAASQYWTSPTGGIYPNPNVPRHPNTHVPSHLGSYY
How it was run: (§1)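 Pools were built from human transcription factors expressed in yeast as GST fusions, captured on glutathione beads and DNA-barcoded, along with a tag-only sample. Incubation with 200 nmole of a 16-mer random double-stranded DNA library lasted 30 min at room temperature in Tris/NaCl/DTT/glycerol buffer, and was followed by washing, 0.1% formaldehyde crosslinking, proximity ligation, PCR amplification and Illumina NextSeq500 sequencing. Binding signal is the quotient of each hexamer's read frequency for a factor and its frequency for the tag-only sample.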

[2] = target: T2, ELK1 (Homo sapiens, UniProt P19419 1-428); conditions: protein: recombinant; tags: N-terminal GST; dsDNA, one strand shown
T2 sequence: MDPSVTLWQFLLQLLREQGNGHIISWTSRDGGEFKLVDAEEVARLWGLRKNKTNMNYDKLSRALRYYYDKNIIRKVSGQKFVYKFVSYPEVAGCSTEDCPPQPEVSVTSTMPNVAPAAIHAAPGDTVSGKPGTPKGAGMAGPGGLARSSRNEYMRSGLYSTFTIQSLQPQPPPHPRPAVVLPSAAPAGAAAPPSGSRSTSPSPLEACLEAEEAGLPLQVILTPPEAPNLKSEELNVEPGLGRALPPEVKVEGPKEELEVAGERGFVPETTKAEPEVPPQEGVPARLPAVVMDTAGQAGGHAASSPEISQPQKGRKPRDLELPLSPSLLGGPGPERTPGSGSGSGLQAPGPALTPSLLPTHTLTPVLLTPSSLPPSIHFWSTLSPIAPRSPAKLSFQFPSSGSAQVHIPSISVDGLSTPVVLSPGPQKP
How it was run: as §1

[3] = target: T3, GABPA (Homo sapiens, UniProt Q06546 1-454); conditions: protein: recombinant; tags: N-terminal GST; dsDNA, one strand shown
T3 sequence: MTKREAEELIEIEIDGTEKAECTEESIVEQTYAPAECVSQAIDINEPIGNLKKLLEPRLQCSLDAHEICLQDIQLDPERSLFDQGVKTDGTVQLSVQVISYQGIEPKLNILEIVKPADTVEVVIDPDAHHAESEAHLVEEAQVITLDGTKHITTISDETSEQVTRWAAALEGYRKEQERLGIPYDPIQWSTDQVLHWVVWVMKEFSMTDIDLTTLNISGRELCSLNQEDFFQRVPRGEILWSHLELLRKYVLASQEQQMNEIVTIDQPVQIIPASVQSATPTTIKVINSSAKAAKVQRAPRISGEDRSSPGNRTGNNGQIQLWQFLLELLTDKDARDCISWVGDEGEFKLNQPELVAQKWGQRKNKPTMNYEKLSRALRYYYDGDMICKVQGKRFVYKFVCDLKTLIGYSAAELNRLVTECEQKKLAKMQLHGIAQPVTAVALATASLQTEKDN
How it was run: as §1

[4] = target: T4, ERG (Homo sapiens, UniProt P11308 1-479); conditions: protein: recombinant; tags: N-terminal GST; dsDNA, one strand shown
T4 sequence: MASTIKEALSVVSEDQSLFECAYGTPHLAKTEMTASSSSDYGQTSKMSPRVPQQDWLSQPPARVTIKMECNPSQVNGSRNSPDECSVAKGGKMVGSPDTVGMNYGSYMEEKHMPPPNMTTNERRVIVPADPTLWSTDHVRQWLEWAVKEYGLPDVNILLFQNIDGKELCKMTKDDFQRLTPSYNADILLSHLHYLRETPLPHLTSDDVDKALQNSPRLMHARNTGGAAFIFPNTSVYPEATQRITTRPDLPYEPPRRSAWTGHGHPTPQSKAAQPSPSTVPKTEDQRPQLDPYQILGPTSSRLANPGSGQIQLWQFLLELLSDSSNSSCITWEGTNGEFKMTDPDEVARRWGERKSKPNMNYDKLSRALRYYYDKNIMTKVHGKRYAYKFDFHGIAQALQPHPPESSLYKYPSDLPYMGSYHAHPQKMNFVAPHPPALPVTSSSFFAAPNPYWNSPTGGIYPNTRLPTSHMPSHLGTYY
How it was run: as §1

[5] = target: ELF1 (Homo sapiens, UniProt P32519 1-619); conditions: protein: recombinant; tags: N-terminal GST; dsDNA, one strand shown
How it was run: as §1

[6] = target: T5, EHF (Homo sapiens, UniProt Q9NZC4 1-300); conditions: protein: recombinant; tags: N-terminal GST; dsDNA, one strand shown
T5 sequence: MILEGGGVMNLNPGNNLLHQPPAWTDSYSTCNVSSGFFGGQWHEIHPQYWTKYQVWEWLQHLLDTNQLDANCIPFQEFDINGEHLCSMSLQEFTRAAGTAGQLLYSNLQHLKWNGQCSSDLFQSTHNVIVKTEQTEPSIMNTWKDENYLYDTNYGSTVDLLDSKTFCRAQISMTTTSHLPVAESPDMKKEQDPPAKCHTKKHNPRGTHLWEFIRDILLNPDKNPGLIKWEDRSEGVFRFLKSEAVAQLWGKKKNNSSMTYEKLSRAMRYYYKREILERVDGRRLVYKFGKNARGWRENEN
How it was run: as §1

[7] = target: SPI1 (Homo sapiens, UniProt P17947 1-270); conditions: protein: recombinant; tags: N-terminal GST; dsDNA, one strand shown
How it was run: as §1

[8] = target: SPIB (Homo sapiens, UniProt Q01892 1-262); conditions: protein: recombinant; tags: N-terminal GST; dsDNA, one strand shown
How it was run: as §1

[9] = target: T6, ELK3 (Homo sapiens, UniProt P41970 1-407); conditions: protein: recombinant; tags: N-terminal GST; dsDNA, one strand shown
T6 sequence: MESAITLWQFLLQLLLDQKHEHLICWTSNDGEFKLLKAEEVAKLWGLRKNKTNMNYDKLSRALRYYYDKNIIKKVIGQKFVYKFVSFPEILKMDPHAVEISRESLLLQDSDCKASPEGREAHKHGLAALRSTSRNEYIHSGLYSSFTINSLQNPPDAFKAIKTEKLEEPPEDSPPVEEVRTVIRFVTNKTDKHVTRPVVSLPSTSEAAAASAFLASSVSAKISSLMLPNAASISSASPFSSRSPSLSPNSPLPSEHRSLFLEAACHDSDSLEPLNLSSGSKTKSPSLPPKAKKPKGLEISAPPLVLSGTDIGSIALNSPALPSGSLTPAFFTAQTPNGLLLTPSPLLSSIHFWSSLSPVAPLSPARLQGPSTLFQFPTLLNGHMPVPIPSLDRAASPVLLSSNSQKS
How it was run: as §1

[10] = target: T7, FEV (Homo sapiens, UniProt Q99581 1-238); conditions: protein: recombinant; tags: N-terminal GST; dsDNA, one strand shown
T7 sequence: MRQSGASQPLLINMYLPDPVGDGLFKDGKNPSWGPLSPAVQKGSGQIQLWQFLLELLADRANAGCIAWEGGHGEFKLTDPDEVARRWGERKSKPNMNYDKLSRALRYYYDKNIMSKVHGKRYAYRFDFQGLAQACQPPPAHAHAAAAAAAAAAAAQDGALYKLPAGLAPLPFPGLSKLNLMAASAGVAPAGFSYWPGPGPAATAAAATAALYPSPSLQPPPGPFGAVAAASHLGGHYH
How it was run: as §1

[11] = target: ETV5 (Homo sapiens, UniProt P41161 1-510); conditions: protein: recombinant; tags: N-terminal GST; dsDNA, one strand shown
How it was run: as §1

[12] = target: HSF1 (Homo sapiens, UniProt Q00613 1-529); conditions: protein: recombinant; tags: N-terminal GST; chain copies: 3; dsDNA, one strand shown
How it was run: as §1

[13] = target: T8, SPIC (Homo sapiens, UniProt Q8N5J4 1-248); conditions: protein: recombinant; tags: N-terminal GST; dsDNA, one strand shown
T8 sequence: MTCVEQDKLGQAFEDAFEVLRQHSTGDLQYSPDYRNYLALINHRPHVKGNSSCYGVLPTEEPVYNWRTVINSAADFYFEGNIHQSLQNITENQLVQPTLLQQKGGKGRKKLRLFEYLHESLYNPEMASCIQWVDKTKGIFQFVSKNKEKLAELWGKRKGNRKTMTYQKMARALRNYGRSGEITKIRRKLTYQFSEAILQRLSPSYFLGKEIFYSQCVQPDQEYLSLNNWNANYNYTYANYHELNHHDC
How it was run: as §1

[14] = target: ELF4 (Homo sapiens, UniProt Q99607 1-663); conditions: protein: recombinant; tags: N-terminal GST; dsDNA, one strand shown
How it was run: as §1

[15] = target: T9, ELK4 (Homo sapiens, UniProt P28324-2 1-405); conditions: protein: recombinant; tags: N-terminal GST; dsDNA, one strand shown
T9 sequence: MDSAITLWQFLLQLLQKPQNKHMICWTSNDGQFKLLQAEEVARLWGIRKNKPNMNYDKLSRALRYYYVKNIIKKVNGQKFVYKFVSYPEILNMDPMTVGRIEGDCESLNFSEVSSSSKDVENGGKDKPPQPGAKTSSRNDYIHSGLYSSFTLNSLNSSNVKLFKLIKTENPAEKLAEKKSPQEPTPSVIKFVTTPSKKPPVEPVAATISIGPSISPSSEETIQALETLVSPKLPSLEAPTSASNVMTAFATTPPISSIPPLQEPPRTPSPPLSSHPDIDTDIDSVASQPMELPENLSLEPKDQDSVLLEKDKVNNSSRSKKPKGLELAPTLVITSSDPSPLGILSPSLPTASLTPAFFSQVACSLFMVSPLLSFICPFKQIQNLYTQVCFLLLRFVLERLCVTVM
How it was run: as §1

[16] = target: T10, ETV2 (Homo sapiens, UniProt O00321 1-342); conditions: protein: recombinant; tags: N-terminal GST; dsDNA, one strand shown
T10 sequence: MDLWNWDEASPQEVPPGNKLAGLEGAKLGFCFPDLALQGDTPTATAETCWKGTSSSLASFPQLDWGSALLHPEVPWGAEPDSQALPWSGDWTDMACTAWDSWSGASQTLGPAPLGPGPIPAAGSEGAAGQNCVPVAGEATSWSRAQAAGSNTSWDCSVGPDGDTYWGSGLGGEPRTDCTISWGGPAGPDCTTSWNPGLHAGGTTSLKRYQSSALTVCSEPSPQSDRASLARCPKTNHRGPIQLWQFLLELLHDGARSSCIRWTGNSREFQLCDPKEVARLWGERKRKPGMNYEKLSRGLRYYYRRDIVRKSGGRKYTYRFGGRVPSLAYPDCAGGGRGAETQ
How it was run: as §1

[17] = target: T11, ELF3 (Homo sapiens, UniProt P78545 1-371); conditions: protein: recombinant; tags: N-terminal GST; dsDNA, one strand shown
T11 sequence: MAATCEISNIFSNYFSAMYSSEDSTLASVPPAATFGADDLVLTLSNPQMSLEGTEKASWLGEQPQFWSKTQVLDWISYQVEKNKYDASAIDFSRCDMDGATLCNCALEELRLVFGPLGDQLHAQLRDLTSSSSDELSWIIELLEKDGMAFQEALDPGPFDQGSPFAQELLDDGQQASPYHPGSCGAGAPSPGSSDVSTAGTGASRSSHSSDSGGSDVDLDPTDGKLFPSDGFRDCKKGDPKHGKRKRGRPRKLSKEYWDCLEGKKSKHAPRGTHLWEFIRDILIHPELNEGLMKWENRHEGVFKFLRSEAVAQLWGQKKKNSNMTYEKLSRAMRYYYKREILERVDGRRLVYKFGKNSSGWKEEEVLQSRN
How it was run: as §1

[18] = target: CRX (Homo sapiens, UniProt O43186 1-299); conditions: protein: recombinant; tags: N-terminal GST; dsDNA, one strand shown
How it was run: as §1

[19] = target: ETV1 (Homo sapiens, UniProt P50549 1-477); conditions: protein: recombinant; tags: N-terminal GST; dsDNA, one strand shown
How it was run: as §1

CRX, sequence (O43186 whole entry): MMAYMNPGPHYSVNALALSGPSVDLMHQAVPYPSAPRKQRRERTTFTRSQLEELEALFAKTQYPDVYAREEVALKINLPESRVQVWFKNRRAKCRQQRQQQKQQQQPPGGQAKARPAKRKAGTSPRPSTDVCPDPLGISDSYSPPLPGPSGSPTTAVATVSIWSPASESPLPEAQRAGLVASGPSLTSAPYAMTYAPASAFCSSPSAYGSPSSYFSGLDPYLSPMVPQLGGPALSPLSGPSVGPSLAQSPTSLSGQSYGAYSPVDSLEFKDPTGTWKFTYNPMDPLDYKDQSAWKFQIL
ETV5, sequence (P41161 whole entry): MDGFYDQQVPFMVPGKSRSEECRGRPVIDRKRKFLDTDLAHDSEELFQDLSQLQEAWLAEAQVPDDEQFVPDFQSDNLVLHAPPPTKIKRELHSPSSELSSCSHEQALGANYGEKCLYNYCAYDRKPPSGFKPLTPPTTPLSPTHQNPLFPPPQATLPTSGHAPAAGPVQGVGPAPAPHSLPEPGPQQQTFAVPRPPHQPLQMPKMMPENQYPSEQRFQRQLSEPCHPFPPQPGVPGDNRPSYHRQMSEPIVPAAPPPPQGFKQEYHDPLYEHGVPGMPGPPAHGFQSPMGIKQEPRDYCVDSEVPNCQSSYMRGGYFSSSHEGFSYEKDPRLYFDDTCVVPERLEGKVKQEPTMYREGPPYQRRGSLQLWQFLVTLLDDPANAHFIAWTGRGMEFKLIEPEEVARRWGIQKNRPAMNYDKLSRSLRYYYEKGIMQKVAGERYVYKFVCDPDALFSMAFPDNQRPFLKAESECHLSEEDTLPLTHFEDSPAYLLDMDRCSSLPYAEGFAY
SPIB, sequence (Q01892 whole entry): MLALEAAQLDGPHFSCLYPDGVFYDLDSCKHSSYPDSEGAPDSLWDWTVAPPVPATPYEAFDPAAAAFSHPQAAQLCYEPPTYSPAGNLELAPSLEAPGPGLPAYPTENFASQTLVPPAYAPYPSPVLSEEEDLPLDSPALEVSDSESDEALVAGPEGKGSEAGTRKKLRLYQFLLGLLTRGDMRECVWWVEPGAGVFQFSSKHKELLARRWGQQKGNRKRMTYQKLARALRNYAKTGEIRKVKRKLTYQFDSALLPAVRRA
ELF4, sequence (Q99607 whole entry): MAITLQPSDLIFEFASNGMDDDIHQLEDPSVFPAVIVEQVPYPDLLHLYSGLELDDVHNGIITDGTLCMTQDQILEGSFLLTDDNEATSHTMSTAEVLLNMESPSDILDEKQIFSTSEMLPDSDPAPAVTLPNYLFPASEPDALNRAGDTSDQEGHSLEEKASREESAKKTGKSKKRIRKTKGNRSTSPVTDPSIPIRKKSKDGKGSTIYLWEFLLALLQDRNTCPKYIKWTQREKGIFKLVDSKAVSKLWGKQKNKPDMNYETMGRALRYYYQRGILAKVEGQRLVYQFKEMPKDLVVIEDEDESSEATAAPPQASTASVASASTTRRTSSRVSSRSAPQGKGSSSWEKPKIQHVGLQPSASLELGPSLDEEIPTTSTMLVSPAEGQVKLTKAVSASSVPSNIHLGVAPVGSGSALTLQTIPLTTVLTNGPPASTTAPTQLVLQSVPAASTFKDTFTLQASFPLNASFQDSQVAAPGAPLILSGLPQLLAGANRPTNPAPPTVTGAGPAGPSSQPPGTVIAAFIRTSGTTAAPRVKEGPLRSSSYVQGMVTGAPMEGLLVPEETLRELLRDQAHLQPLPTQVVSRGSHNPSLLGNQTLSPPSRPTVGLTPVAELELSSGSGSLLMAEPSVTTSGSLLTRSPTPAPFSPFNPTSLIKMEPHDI
ELF1, sequence (P32519 whole entry): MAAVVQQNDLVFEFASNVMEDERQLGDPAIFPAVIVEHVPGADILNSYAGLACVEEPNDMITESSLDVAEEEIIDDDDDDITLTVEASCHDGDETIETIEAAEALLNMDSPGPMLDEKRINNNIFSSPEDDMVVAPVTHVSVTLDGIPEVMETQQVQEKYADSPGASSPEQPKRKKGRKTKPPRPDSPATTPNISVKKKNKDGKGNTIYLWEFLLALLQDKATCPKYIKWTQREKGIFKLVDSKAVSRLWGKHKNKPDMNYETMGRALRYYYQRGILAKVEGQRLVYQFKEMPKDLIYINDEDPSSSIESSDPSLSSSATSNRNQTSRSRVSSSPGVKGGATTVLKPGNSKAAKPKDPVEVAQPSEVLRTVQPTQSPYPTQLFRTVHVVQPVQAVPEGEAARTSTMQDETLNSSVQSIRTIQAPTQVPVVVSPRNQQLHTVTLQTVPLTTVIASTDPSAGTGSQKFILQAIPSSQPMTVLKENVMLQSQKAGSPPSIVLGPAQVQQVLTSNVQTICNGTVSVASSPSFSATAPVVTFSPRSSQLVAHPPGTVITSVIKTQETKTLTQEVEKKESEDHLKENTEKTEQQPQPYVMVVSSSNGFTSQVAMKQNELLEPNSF
ETV1, sequence (P50549 whole entry): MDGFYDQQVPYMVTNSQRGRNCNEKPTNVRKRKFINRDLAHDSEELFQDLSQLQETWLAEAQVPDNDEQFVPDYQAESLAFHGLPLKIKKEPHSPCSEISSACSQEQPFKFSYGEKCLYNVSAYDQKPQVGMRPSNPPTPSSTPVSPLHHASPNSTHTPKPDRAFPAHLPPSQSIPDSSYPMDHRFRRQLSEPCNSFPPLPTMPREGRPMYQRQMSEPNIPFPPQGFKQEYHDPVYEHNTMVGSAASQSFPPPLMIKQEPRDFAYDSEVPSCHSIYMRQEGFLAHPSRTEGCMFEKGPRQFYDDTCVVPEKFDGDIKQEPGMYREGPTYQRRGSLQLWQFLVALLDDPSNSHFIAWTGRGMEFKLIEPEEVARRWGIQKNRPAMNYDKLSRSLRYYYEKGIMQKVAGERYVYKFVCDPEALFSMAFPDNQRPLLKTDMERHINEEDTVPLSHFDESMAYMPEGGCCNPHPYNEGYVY
HSF1, sequence (Q00613 whole entry): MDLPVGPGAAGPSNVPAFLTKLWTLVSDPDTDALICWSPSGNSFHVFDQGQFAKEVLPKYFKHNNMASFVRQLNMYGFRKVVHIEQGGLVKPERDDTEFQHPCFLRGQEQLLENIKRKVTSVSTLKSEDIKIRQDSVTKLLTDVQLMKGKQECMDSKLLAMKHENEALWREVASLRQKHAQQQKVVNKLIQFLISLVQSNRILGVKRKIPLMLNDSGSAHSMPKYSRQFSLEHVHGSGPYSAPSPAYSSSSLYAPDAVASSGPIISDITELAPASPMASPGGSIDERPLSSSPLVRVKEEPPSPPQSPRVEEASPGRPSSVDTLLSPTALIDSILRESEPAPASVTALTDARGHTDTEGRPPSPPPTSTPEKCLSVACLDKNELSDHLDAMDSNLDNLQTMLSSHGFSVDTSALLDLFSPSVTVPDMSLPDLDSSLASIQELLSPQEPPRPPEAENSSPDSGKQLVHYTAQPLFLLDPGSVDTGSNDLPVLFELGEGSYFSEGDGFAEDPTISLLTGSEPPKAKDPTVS

## CTGATA
[1]
  binding signal: 1.15 fold enrichment (6-mer frequency, TF over GST control)
[2]
  binding signal: 1.17 fold enrichment (6-mer frequency, TF over GST control)
[3]
  binding signal: 1.27 fold enrichment (6-mer frequency, TF over GST control)
[4]
  binding signal: 1.1 fold enrichment (6-mer frequency, TF over GST control)
[5]
  binding signal: 1.21 fold enrichment (6-mer frequency, TF over GST control)
[6]
  binding signal: 1.26 fold enrichment (6-mer frequency, TF over GST control)
[7]
  binding signal: 1.28 fold enrichment (6-mer frequency, TF over GST control)
[8]
  binding signal: 1.32 fold enrichment (6-mer frequency, TF over GST control)
[9]
  binding signal: 1.24 fold enrichment (6-mer frequency, TF over GST control)
[10]
  binding signal: 1.14 fold enrichment (6-mer frequency, TF over GST control)
[11]
  binding signal: 1.18 fold enrichment (6-mer frequency, TF over GST control)
[12]
  binding signal: 1.18 fold enrichment (6-mer frequency, TF over GST control)
[13]
  binding signal: 1.11 fold enrichment (6-mer frequency, TF over GST control)
[14]
  binding signal: 1.19 fold enrichment (6-mer frequency, TF over GST control)
[15]
  binding signal: 1.35 fold enrichment (6-mer frequency, TF over GST control)
[16]
  binding signal: 1.15 fold enrichment (6-mer frequency, TF over GST control)
[17]
  binding signal: 1.13 fold enrichment (6-mer frequency, TF over GST control)
[18]
  binding signal: 1.26 fold enrichment (6-mer frequency, TF over GST control)
[19]
  binding signal: 1.13 fold enrichment (6-mer frequency, TF over GST control)
